Assay results from the antibiotic and cytotoxicity screens of Wong et al. (2023).
Among all 39,000 compounds or so, about 1,500 (3.8%) were called active. The sample holds actives, similar compounds and a random draw of the others, so the mix is not that of the screen.

These compounds were tested on HSkMC (human skeletal muscle cells) (assay: cytotoxicity call (relative viability < 0.9)). Details: 10 µM.

Row | SMILES | cytotoxicity call
1 | C[C@H](CO)N1C[C@H](C)[C@H](CN(C)S(=O)(=O)c2ccc(Cl)cc2)Oc2ccc(NC(=O)Nc3ccc(C(F)(F)F)cc3)cc2CC1=O | active
2 | C[C@@H]1CN([C@@H](C)CO)C(=O)c2cc(NS(=O)(=O)c3ccc(F)cc3)ccc2O[C@@H]1CN(C)Cc1ccc(Oc2ccccc2)cc1 | active
3 | COc1ccc(S(=O)(=O)N(C)C[C@H]2Oc3ccc(NC(=O)C4CC4)cc3CC(=O)N([C@H](C)CO)C[C@@H]2C)cc1 | inactive
4 | CNC[C@H]1OCCCC[C@H](C)Oc2ccc(NS(=O)(=O)c3cn(C)cn3)cc2C(=O)N([C@@H](C)CO)C[C@@H]1C | inactive
5 | CC(C)NC(=O)N(C)C[C@@H]1Oc2ccc(NS(=O)(=O)c3cccs3)cc2CC(=O)N([C@@H](C)CO)C[C@H]1C | inactive
6 | C[C@H](CO)N1C[C@H](C)[C@H](CN(C)S(=O)(=O)c2cn(C)cn2)OCCCC[C@H](C)Oc2ccc(NC(=O)Nc3ccc(C(F)(F)F)cc3)cc2C1=O | inactive
7 | Cc1ccc(S(=O)(=O)N(C)C[C@H]2Oc3c(NS(=O)(=O)c4c(C)noc4C)cccc3C(=O)N([C@@H](C)CO)C[C@H]2C)cc1 | inactive
8 | COc1cc2nc(N3CCN(C(=O)C4CCCO4)CC3)nc(N)c2cc1OC.Cl (stereo not given) | inactive
9 | NC(=O)[C@H]1CCCCN1 | inactive
10 | COc1cnc(SC)n(C)c1=O | inactive
11 | C[C@@H]1CN([C@H](C)CO)C(=O)c2cc(NC(=O)Nc3ccc(F)cc3)ccc2O[C@@H](C)CCCCO[C@@H]1CN(C)Cc1ccccc1 | inactive
12 | COCC(=O)Nc1ccc2c(c1)C(=O)N(C)C[C@@H](OC)[C@H](C)CN(C(=O)CN1CCOCC1)[C@H](C)CO2 | inactive
13 | CC1(C)CC[C@]2(C(=O)O[C@@H]3O[C@H](CO[C@@H]4O[C@H](CO)[C@@H](O)[C@H](O)[C@H]4O)[C@@H](O)[C@H](O)[C@H]3O)CC[C@]3(C)C(=CC[C@H]4[C@@]5(C)CC[C@H](O[C@@H]6OC[C@H](O)[C@H](O)[C@H]6O)C(C)(C)[C@@H]5CC[C@]43C)[C@@H]2C1 | inactive
14 | C[C@@H]1CN([C@H](C)CO)C(=O)Cc2cc(NC(=O)Nc3ccc(C(F)(F)F)cc3)ccc2O[C@H]1CN(C)Cc1ccc2c(c1)OCO2 | inactive
15 | C=CCC[C@@H](Cc1ccc(F)cc1)C(=O)OC[C@H](Cc1c[nH]c2ccccc12)NC(=O)[C@@H](CC=C)CC(=O)N(CCO)Cc1ccccc1 | inactive
16 | CC1(C)CCC(CN2CCN(c3ccc(C(=O)NS(=O)(=O)c4ccc(NCC5CCOCC5)c([N+](=O)[O-])c4)c(Oc4cnc5[nH]ccc5c4)c3)CC2)=C(c2ccc(Cl)cc2)C1 | inactive
17 | C=CC[C@H](CC(=O)N(CCO)Cc1ccccc1)C(=O)N[C@H](COC(=O)[C@@H](CC=C)Cc1ccc(F)cc1)Cc1c[nH]c2ccccc12 | inactive
18 | C[C@H]1CN([C@@H](C)CO)C(=O)Cc2cc(NC(=O)Nc3ccc(C(F)(F)F)cc3)ccc2O[C@@H]1CN(C)Cc1ccc(C(F)(F)F)cc1 | active
19 | Cc1ccc(S(=O)(=O)Nc2ccc3c(c2)C(=O)N([C@@H](C)CO)C[C@H](C)[C@@H](CN(C)Cc2ccc(C(F)(F)F)cc2)OCCCC[C@H](C)O3)cc1 | active
20 | CCc1nc2ccc(C(=O)Nc3cccc(OCC(=O)N(C)C)c3)cn2c1N(C)Cc1cc2ccccc2s1 | inactive
21 | C[C@@H]1CCCCO[C@@H](CN(C)C(=O)Nc2ccc(C(F)(F)F)cc2)[C@H](C)CN([C@@H](C)CO)C(=O)c2cc(NS(=O)(=O)c3ccc(Cl)cc3)ccc2O1 | inactive
22 | C[C@H](CO)N1C[C@H](C)[C@@H](CN(C)Cc2ccc(Cl)c(Cl)c2)Oc2ccc(NC(=O)Nc3ccc(C(F)(F)F)cc3)cc2CC1=O | active
23 | COc1cccc(S(=O)(=O)N(C)C[C@@H]2Oc3ncc(C#CC(C)C)cc3C(=O)N([C@@H](C)CO)C[C@@H]2C)c1 | inactive
24 | COc1ccc(S(=O)(=O)Nc2ccc3c(c2)C(=O)N([C@H](C)CO)C[C@H](C)[C@H](CN(C)Cc2ccc(C(F)(F)F)cc2)OCCCC[C@H](C)O3)cc1 | active

Row | SMILES | cytotoxicity call
25 | C[C@H](CO)N1C[C@H](C)[C@H](CN(C)Cc2ccc(Oc3ccccc3)cc2)Oc2ccc(NC(=O)c3ccncc3)cc2C1=O | inactive
26 | COc1ccc(CN(C)C[C@H]2OCCCC[C@H](C)Oc3ccc(NS(=O)(=O)c4ccc(OC)cc4)cc3C(=O)N([C@@H](C)CO)C[C@@H]2C)cc1 | inactive
27 | C=CC(=O)NS(=O)(=O)c1ccccc1 | inactive
28 | COc1ccc2c3c(n(c2c1)C)[C@@H](CO)N(Cc1ccccc1)C[C@]13CCN(CC1)C(=O)Nc1cccc(c1)F | inactive
29 | C[C@@H]1CN([C@H](C)CO)C(=O)Cc2cc(NS(=O)(=O)c3ccc(F)cc3)ccc2O[C@@H]1CN(C)Cc1ccncc1 | inactive
30 | C[C@@H]1CN([C@@H](C)CO)C(=O)c2cc(NC(=O)Nc3ccc(C(F)(F)F)cc3)ccc2O[C@@H](C)CCCCO[C@H]1CN(C)C(=O)Cc1ccccc1 | active
31 | COc1ccc(NC(=O)Nc2cccc3c2O[C@@H](CN(C)Cc2ccc(-c4ccccc4)cc2)[C@@H](C)CN([C@H](C)CO)C3=O)cc1 | inactive
32 | C[C@@H]1CN([C@@H](C)CO)S(=O)(=O)c2ccc(C#CCN(C)C)cc2O[C@@H]1CN(C)C(=O)CN(C)C | inactive
33 | C[C@@H]1CCCCO[C@H](CN(C)Cc2ccc(Cl)c(Cl)c2)[C@@H](C)CN([C@H](C)CO)C(=O)c2cc(NC(=O)Nc3ccc(F)cc3)ccc2O1 | inactive
34 | C[C@@H]1CN([C@H](C)CO)C(=O)c2cccc(NC(=O)c3nc4ccccc4s3)c2O[C@H]1CN(C)C(=O)Nc1cccc2ccccc12 | inactive
35 | C[C@@H]1CN([C@@H](C)CO)C(=O)c2cccc(NS(C)(=O)=O)c2O[C@H]1CN(C)C(=O)Nc1ccc(C(F)(F)F)cc1 | inactive
36 | COc1ccc(cc1)CN1CC[C@]2(CC1)CN([C@@H](CO)c1[nH]c3cc(ccc3c12)OC)C(=O)Nc1ccc(cc1)F | inactive
37 | C[C@@H]1CCCCO[C@H](CN(C)Cc2ccc(C(F)(F)F)cc2)[C@@H](C)CN([C@H](C)CO)C(=O)c2cc(NS(=O)(=O)c3ccc(Cl)cc3)ccc2O1 | inactive
38 | C[C@H](CO)N1C[C@H](C)[C@@H](CN(C)C(=O)Nc2ccccc2)Oc2ccc(NC(=O)Nc3ccc(C(F)(F)F)cc3)cc2C1=O | inactive
39 | Cc1noc(C)c1S(=O)(=O)N(C)C[C@H]1Oc2ccc(NS(=O)(=O)c3cn(C)cn3)cc2CC(=O)N([C@@H](C)CO)C[C@@H]1C | inactive
40 | C[C@@H]1CN([C@H](C)CO)C(=O)c2cccc(NS(=O)(=O)c3ccc(Cl)cc3)c2O[C@@H]1CN(C)Cc1ccc(Oc2ccccc2)cc1 | inactive
41 | CC(CCC(=O)O)C1CCC2C3C(O)CC4CC(O)CCC4(C)C3CC(O)C12C (stereo not given) | inactive
42 | Cc1noc(C)c1S(=O)(=O)N(C)C[C@H]1OCCCC[C@@H](C)Oc2ccc(NS(C)(=O)=O)cc2C(=O)N([C@@H](C)CO)C[C@@H]1C | inactive
43 | C[C@H]1CCCCO[C@H](CN(C)Cc2ccccc2)[C@@H](C)CN([C@@H](C)CO)C(=O)c2cc(NC(=O)Nc3ccc(F)cc3)ccc2O1 | inactive
44 | O=[N+]([O-])c1ccc(NCCNCCO)cc1 | inactive
45 | Cc1noc(C)c1S(=O)(=O)Nc1ccc2c(c1)C(=O)N([C@@H](C)CO)C[C@@H](C)[C@H](CN(C)C(=O)Nc1ccc(C(F)(F)F)cc1)OCCCC[C@H](C)O2 | inactive
46 | Cc1ccc(S(=O)(=O)N(C)C[C@H]2OCCCC[C@@H](C)Oc3ccc(NS(C)(=O)=O)cc3C(=O)N([C@H](C)CO)C[C@H]2C)cc1 | inactive
47 | C[C@@H]1CCCCO[C@H](CN(C)S(C)(=O)=O)[C@@H](C)CN([C@H](C)CO)C(=O)c2cc(NS(=O)(=O)c3cccs3)ccc2O1 | inactive
48 | CC(=O)N(C)C[C@@H]1Oc2ncc(C#C[C@@H](C)O)cc2C(=O)N([C@@H](C)CO)C[C@@H]1C | inactive

Row | SMILES | cytotoxicity call
49 | C[C@H]1CN([C@@H](C)CO)C(=O)c2c(c3ccccc3n2C)-c2ccccc2CO[C@@H]1CN(C)Cc1ccc(C(F)(F)F)cc1 | inactive
50 | COCC(=O)Nc1ccc2c(c1)C(=O)N(C)C[C@@H](OC)[C@@H](C)CN(C(=O)Cc1cccnc1)[C@H](C)CO2 | inactive
51 | C[C@@H]1CCCCO[C@H](CN(C)C(=O)Nc2ccc(F)cc2)[C@H](C)CN([C@@H](C)CO)C(=O)c2cc(NS(=O)(=O)c3ccccc3)ccc2O1 | inactive
52 | C[C@@H]1CCCCO[C@@H](CN(C)C(=O)NC2CCCCC2)[C@H](C)CN([C@H](C)CO)C(=O)c2cc(NC(=O)Cc3ccccc3)ccc2O1 | inactive
53 | C=CCC[C@@H](Cc1ccc(F)cc1)C(=O)O[C@@H](CNC(=O)[C@H](CC=C)CC(=O)N(CCO)Cc1ccccc1)c1ccccc1 | active
54 | C[C@@H]1CCCCO[C@H](CN(C)C(=O)Cc2ccccc2)[C@@H](C)CN([C@@H](C)CO)C(=O)c2cc(NC(=O)Nc3ccc(C(F)(F)F)cc3)ccc2O1 | inactive
55 | C=CCC[C@@H](Cc1ccc(F)cc1)C(=O)OC[C@H](Cc1c[nH]c2ccccc12)NC(=O)[C@@H](CC=C)CC(=O)N[C@@H](CO)Cc1ccccc1 | inactive
56 | C[C@@H]1CN([C@@H](C)CO)C(=O)Cc2cc(NS(=O)(=O)c3ccc(F)cc3)ccc2O[C@@H]1CN(C)Cc1ccc(Cl)c(Cl)c1 | active
57 | C[C@H]1CN([C@@H](C)CO)C(=O)c2cccc(NC(=O)c3cnccn3)c2O[C@@H]1CN(C)CC1CCCCC1 | inactive
58 | C[C@@H]1CN([C@H](C)CO)C(=O)Cc2cc(NC(=O)Cc3cn(C)c4ccccc34)ccc2O[C@@H]1CN(C)Cc1ccc(C(=O)Nc2ccccc2N)cc1 | inactive
59 | C[C@H](CO)N1C[C@H](C)[C@H](CN(C)Cc2ccc(Cl)c(Cl)c2)Oc2ccc(NS(=O)(=O)c3ccccc3)cc2C1=O | inactive
60 | Cc1ccc(S(=O)(=O)Nc2ccc3c(c2)CC(=O)N([C@H](C)CO)C[C@H](C)[C@H](CN(C)Cc2ccc(C(F)(F)F)cc2)O3)cc1 | active
61 | COCC#Cc1cnc2c(c1)C(=O)N([C@@H](C)CO)C[C@@H](C)[C@H](CN(C)C(C)=O)O2 | inactive
62 | CC(C)N(CCOc1c(Br)cc(/C=C/C(=O)NCCCOc2c(Br)cc(CCN(C)C)cc2Br)cc1Br)C(C)C | active
63 | O=C(Nc1ccc2ccccc2c1)c1ccc(Cl)cc1Cl | inactive
64 | C[C@H]1CN([C@@H](C)CO)C(=O)c2cc(NC(=O)NC3CCCCC3)ccc2O[C@H]1CN(C)S(=O)(=O)c1cn(C)cn1 | inactive
65 | C[C@@H]1CN([C@H](C)CO)C(=O)c2cc(NC(=O)Nc3ccc(C(F)(F)F)cc3)ccc2O[C@@H](C)CCCCO[C@@H]1CN(C)C(=O)c1ccccc1 | active
66 | C[C@@H]1CN([C@H](C)CO)C(=O)c2cc(NC(=O)c3ccncc3)ccc2O[C@@H](C)CCCCO[C@@H]1CN(C)S(=O)(=O)c1ccc(Cl)cc1 | inactive
67 | CC(C)NC(=O)Nc1ccc2c(c1)C(=O)N(C)[C@H]1CC[C@@H](CC(=O)NCc3ccc(F)cc3)O[C@@H]1CO2 | inactive
68 | C[C@@H]1CN([C@H](C)CO)S(=O)(=O)c2ccc(C#CCN(C)C)cc2O[C@@H]1CN(C)S(C)(=O)=O | inactive
69 | C[C@H]1CN([C@@H](C)CO)C(=O)c2cccc(NC(=O)CCCCCC(=O)Nc3ccccc3N)c2O[C@@H]1CN(C)Cc1ccccc1 | active
70 | Nc1ccccc1S(N)(=O)=O | inactive
